Test in all cases: NCI-60 one-dose screen, 48 h (100 = growth as untreated, 0 = no growth, -100 = all killed)
One test deals with HCT-15 colon. As to conditions: 10 µM unless noted.
Another test deals with HT29 colon. As to conditions: 10 µM unless noted.
In another test the test system is SNB-75 CNS. As to conditions: 10 µM unless noted.
Another test concerns SNB-19 CNS. As to conditions: 10 µM unless noted.
For a further test, the system named is U251 CNS. As to conditions: 10 µM unless noted.
The next test deals with PC-3 prostate. As to conditions: 10 µM unless noted.
Another test deals with SK-MEL-5 melanoma. Conditions: 10 µM unless noted.
A further test concerns UACC-62 melanoma. Conditions: 10 µM unless noted.
For a further test, the system named is LOX IMVI melanoma. As to conditions: 10 µM.
Another test relates to SK-MEL-28 melanoma. As to conditions: 10 µM unless noted.
Another test has as its system SK-MEL-2 melanoma. Conditions: 10 µM unless noted.
Another test relates to EKVX NSCLC. As to conditions: 10 µM unless noted.
The test system of a further test is SN12C renal. As to conditions: 10 µM unless noted.
Another test relates to UO-31 renal. As to conditions: 10 µM unless noted.
The subject of a further test is TK-10 renal. As to conditions: 10 µM unless noted.
A further test concerns ACHN renal. Conditions: 10 µM unless noted.
Another test deals with CAKI-1 renal. Conditions: 10 µM unless noted.
The test system of the next test is A498 renal. Conditions: 10 µM unless noted.
Another test deals with CCRF-CEM leukemia. As to conditions: 10 µM unless noted.
For another test, the system named is MOLT-4 leukemia. Conditions: 10 µM unless noted.

Compounds without any hit were thinned out: in the full panel of roughly 83,000, 20% have a hit.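 Step 1: grow cells in 96-well plates. Step 2: add test compound at a single concentration. Step 3: incubate 48 h. Step 4: record percent growth.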 Values without a mark were called inactive. Active and inactive are the calls of the source. Rule for the calls: active = growth percent below 10; inactive = the rest.

For the compound `O=C(NCCc1ccccc1)/C(=C\c1ccc(Cl)cc1Cl)NC(=O)c1ccccc1`, the growth in the test on HCT-15 colon was 98.4%; with HT29 colon it was 98.3%; in the test on SNB-75 CNS, 83.4%; with SNB-19 CNS, 99.2%; in the test on U251 CNS, 97%; with PC-3 prostate it was 88.8%. For the same compound, the growth in the test on SK-MEL-5 melanoma is 96.4%; in the test with UACC-62 melanoma, 98.6%; in the test on LOX IMVI melanoma it was 92.7%; in the test with SK-MEL-28 melanoma it was 105%; with SK-MEL-2 melanoma it was 114%; with EKVX NSCLC, 96%. In addition, the growth with SN12C renal was 96.1%; in the test on UO-31 renal, 88.5%; in the test with TK-10 renal it was 96.6%; in the test with ACHN renal, 98.9%; in the test with CAKI-1 renal, 92.9%; with A498 renal, 87.5%. In addition, the growth in the test on CCRF-CEM leukemia was 97.9%; in the test with MOLT-4 leukemia, 94.7%.
Consider `Cc1ccc(C)c(CN(C)C)c1O`, for which the growth in the test on HCT-15 colon was 121%; with HT29 colon, 115%; with SNB-75 CNS, 84.2%; in the test on SNB-19 CNS, 122%; with U251 CNS, 99.6%; in the test on PC-3 prostate, 102%. Further, the growth was 107% in the test with SK-MEL-5 melanoma; 117% in the test with UACC-62 melanoma; 98.9% with LOX IMVI melanoma; 102% in the test on SK-MEL-28 melanoma; 143% with SK-MEL-2 melanoma; 98.1% in the test on EKVX NSCLC. Also, the growth is 115% with SN12C renal; 90.1% in the test on UO-31 renal; 105% in the test on TK-10 renal; 114% in the test with ACHN renal; 114% with CAKI-1 renal; 94.2% in the test with A498 renal. Further, the values for the growth with CCRF-CEM leukemia and in the test on MOLT-4 leukemia were 135% and 124%, respectively.
Take `O=[N+]([O-])c1c(O)c(CNCCCO)cc(CNCCCO)c1O`: the growth with HCT-15 colon was 106%; with HT29 colon it was 107%; in the test on SNB-75 CNS, 91.2%; in the test on SNB-19 CNS, 105%; in the test with U251 CNS, 99.6%; with PC-3 prostate, 88.7%. Also, the growth with SK-MEL-5 melanoma is 119%; in the test with UACC-62 melanoma, 97.7%; in the test with LOX IMVI melanoma it was 93.9%; in the test with SK-MEL-28 melanoma, 121%; in the test with SK-MEL-2 melanoma, 87.9%; in the test with EKVX NSCLC it was 96.1%. The growth in the test with SN12C renal is 104%; in the test with UO-31 renal, 63.7%; with TK-10 renal it was 111%; in the test on ACHN renal it was 93.9%; with CAKI-1 renal, 100%; with A498 renal it was 130%. For the same compound, the growth is 119% in the test on CCRF-CEM leukemia and 73.2% with MOLT-4 leukemia.
Consider `CN1C(=O)NC(c2ccc(Cl)cc2)(c2ccc(Cl)cc2)C1=O`, for which the growth was 106% with HCT-15 colon; 93% in the test with HT29 colon; 84.2% with SNB-75 CNS; 105% with SNB-19 CNS; 94.9% in the test with U251 CNS; 84.6% in the test on PC-3 prostate. In addition, the growth was 98.9% in the test with SK-MEL-5 melanoma; 83.8% in the test on UACC-62 melanoma; 96.2% with LOX IMVI melanoma; 102% in the test with SK-MEL-28 melanoma; 80.6% in the test on SK-MEL-2 melanoma; 91.5% in the test with EKVX NSCLC. In addition, the growth was 103% with SN12C renal; 61.5% in the test with UO-31 renal; 129% in the test with TK-10 renal; 108% in the test with ACHN renal; 92.9% in the test on CAKI-1 renal; 110% in the test on A498 renal. Moreover, the figures for the growth in the test on CCRF-CEM leukemia and with MOLT-4 leukemia were -30.3% (active) and 89.1%, respectively.
For the compound `O=C(c1ccccc1O)N1CCCC1`, the growth in the test with HCT-15 colon was 99.2%; in the test with HT29 colon, 93%; in the test with SNB-75 CNS it was 88%; in the test on SNB-19 CNS it was 97.2%; in the test on U251 CNS it was 89.8%; in the test on PC-3 prostate it was 84.4%. In addition, the growth in the test with SK-MEL-5 melanoma is 105%; with UACC-62 melanoma, 100%; with LOX IMVI melanoma, 99.7%; in the test on SK-MEL-28 melanoma, 98.5%; with SK-MEL-2 melanoma it was 92.9%; in the test on EKVX NSCLC, 97.5%. Further, the growth in the test with SN12C renal is 102%; with UO-31 renal, 91.9%; in the test on TK-10 renal, 96.5%; with ACHN renal, 94.4%; in the test on CAKI-1 renal it was 94.8%; in the test on A498 renal, 91.9%. Further, the growth in the test on CCRF-CEM leukemia was 100%; in the test on MOLT-4 leukemia it was 98.6%.
In the case of `S=CN1CCCCC1`, the growth in the test on HCT-15 colon was 99.9%; with HT29 colon it was 108%; with SNB-75 CNS, 93.2%; in the test with SNB-19 CNS it was 109%; in the test with U251 CNS, 89.1%; with PC-3 prostate, 99.3%. In addition, the growth was 104% in the test on SK-MEL-5 melanoma; 106% in the test with UACC-62 melanoma; 99% with LOX IMVI melanoma; 103% with SK-MEL-28 melanoma; 124% with SK-MEL-2 melanoma; 96.7% in the test on EKVX NSCLC. The growth with SN12C renal was 103%; with UO-31 renal it was 89.1%; with TK-10 renal it was 110%; in the test with ACHN renal, 107%; in the test on CAKI-1 renal, 97.2%; in the test with A498 renal, 105%. Moreover, the figures for the growth with CCRF-CEM leukemia and with MOLT-4 leukemia were 110% and 109%, respectively.
Turning to `c1ccc(Oc2c3ccccc3nc3ccccc23)cc1`, the growth with HCT-15 colon was 14.6%; in the test with HT29 colon it was 2.51% (active); in the test with SNB-75 CNS, 41.5%; in the test with SNB-19 CNS it was 91.9%; in the test with U251 CNS it was 11.7%; with PC-3 prostate, 20.1%. The growth in the test on SK-MEL-5 melanoma was 13.6%; with UACC-62 melanoma, 45.7%; in the test with LOX IMVI melanoma it was 31.3%; with SK-MEL-28 melanoma, 61.2%; with SK-MEL-2 melanoma it was 39.9%; in the test on EKVX NSCLC, 62.1%. Moreover, the growth in the test with SN12C renal is 24.3%; with UO-31 renal it was 43.8%; with TK-10 renal it was 57.6%; with ACHN renal, 31.9%; with CAKI-1 renal it was -20.4% (active); in the test on A498 renal, 33%. Besides, the growth in the test on CCRF-CEM leukemia is 14.2%; in the test on MOLT-4 leukemia, 14.5%.
For the compound `COc1cccc(C(=O)NNC(=O)c2cccc3ccccc23)c1`, the growth with HCT-15 colon was 100%; in the test on HT29 colon it was 98.2%; with SNB-75 CNS, 98.7%; with SNB-19 CNS it was 110%; in the test with U251 CNS, 102%; in the test with PC-3 prostate it was 106%. The growth with SK-MEL-5 melanoma is 107%; in the test on UACC-62 melanoma, 128%; with LOX IMVI melanoma, 98.5%; in the test on SK-MEL-28 melanoma it was 117%; in the test on SK-MEL-2 melanoma it was 107%; in the test on EKVX NSCLC, 106%. For the same compound, the growth in the test on SN12C renal is 108%; with UO-31 renal, 97%; in the test on TK-10 renal it was 120%; in the test on ACHN renal, 106%; with CAKI-1 renal, 102%; with A498 renal it was 105%. For the same compound, the growth with CCRF-CEM leukemia was 104%; in the test with MOLT-4 leukemia it was 98.8%.

The record behind these values is PubChem BioAssay (NCI).
